The values that follow come from PubChem BioAssay (Tox21).

Unmarked numbers belong to inactive results. Records with an inconclusive call do not appear. The source made the active and inactive calls. Unless noted, calls come from the whole dose curve; as a rule, active = well fitted curve in the direction sought with a large enough effect in the repeat runs; inconclusive = weak or mixed curves; inactive = no such curve, though single readings can be large; an effect the other way counts as inactive or inconclusive.

Assay [1] is described as follows: qHTS RealTime-Glo MT Cell Viability Assay in HEK293 cells - 0 hour (AID 1224880). Note: top concentration of the series differs between compounds; nearly all actives have a fitted effect of over 45% in size. An outline of the steps:
(§1)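 Nonlytic bioluminescent viability monitoring. HEK293 at 600 cells/well with reagent; 5 h settle; compound transfer by pintool; plates held at 37 C and read at set time points.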

Assay [2] can be described thus: A CellTox Green Cytotoxicity Assay to monitor cytotoxicity in HEK293 cells - 32 hour (AID 1224881). Note: nearly all actives have a fitted effect of over 40% in size. An outline of the steps: (§2)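 Cytotoxicity was tracked continuously in HEK293 cells by a DNA-binding dye excluded from viable cells. Compounds were transferred in DMSO 5 h after seeding; fluorescence was recorded at intervals up to 40 h.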
The nature of assay [3]: A CellTox Green Cytotoxicity Assay to monitor cytotoxicity in HepG2 cells - 0 hour (AID 1224882). Note: nearly all actives have a fitted effect of over 35% in size. Put shortly: (§3)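 Real-time, homogeneous cytotoxicity readout: dead-cell DNA staining by CellTox Green in HepG2 monolayers, fluorescence measured at timed intervals up to 40 h of continuous compound exposure.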
Assay [4] is described as follows: A CellTox Green Cytotoxicity Assay to monitor cytotoxicity in HEK293 cells - 8 hour (AID 1224884). Note: nearly all actives have a fitted effect of over 35% in size. Put shortly:
as §2

A short description of assay [5]: qHTS RealTime-Glo MT Cell Viability Assay in HepG2 cells - 16 hour (AID 1224885). Note: nearly all actives have a fitted effect of over 50% in size. Put shortly:
(§4)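 HepG2 cells (600/well) were dispensed with RealTime-Glo reagents, incubated 5 h at 37 °C, then treated with compounds in DMSO for up to 40 h. Nonlytic NanoLuc luminescence reflecting viable cells was read at each stated time point.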
(qHTS replaces the single test concentration by a dilution series.)

Assay [6] can be described thus: qHTS RealTime-Glo MT Cell Viability Assay in HEK293 cells - 24 hour (AID 1224886). Note: nearly all actives have a fitted effect of over 50% in size. Note: potency is the fitted concentration of half-maximal effect. Put shortly: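 HEK293 cells seeded with NanoLuc/prosubstrate reagent, rested 5 h at 37 C, then dosed and kept at 37 C up to 40 h. Nonlytic real-time luminescence from viable cells read at 0, 8, 16, 24, 32 and 40 h.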
Assay [7] can be described thus: qHTS RealTime-Glo MT Cell Viability Assay in HEK293 cells - 8 hour (AID 1224887). Note: top concentration of the series differs between compounds; nearly all actives have a fitted effect of over 50% in size. An outline of the steps:
as §1

A short description of assay [8]: A CellTox Green Cytotoxicity Assay to monitor cytotoxicity in HEK293 cells - 16 hour (AID 1224888). Note: nearly all actives have a fitted effect of over 35% in size. Put shortly: as §2
Assay [9] is described as follows: qHTS RealTime-Glo MT Cell Viability Assay in HepG2 cells - 0 hour (AID 1224889). Note: nearly all actives have a fitted effect of over 50% in size. Put shortly:
as §4

Assay [10] is described as follows: A CellTox Green Cytotoxicity Assay to monitor cytotoxicity in HepG2 cells - 8 hour (AID 1224890). Note: nearly all actives have a fitted effect of over 45% in size. Put shortly: as §3
The nature of assay [11]: qHTS assay to identify small molecule antagonists of the estrogen receptor alpha (ER-alpha) signaling pathway using the BG1 cell line in the presence of 0.1 nM 17-beta-estradiol - cell viability counter screen (AID 1259241). Note: nearly all actives have a fitted effect of over 40% in size. Put shortly: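 VM7Luc4E2 cells (endogenous full-length ER-alpha, 4xERE-luciferase), cultured 5 days in charcoal-stripped serum, exposed to compounds with 0.1 nM 17beta-estradiol (final) for 22 hr at 37C. Viability read in same wells as live-cell protease fluorescence after 30 min.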

A short description of assay [12]: qHTS assay to identify small molecule antagonists of the androgen receptor (AR) signaling pathway using the MDA cell line in the presence of 0.5 nM R1881 - cell viability counter screen (AID 1259242). Note: nearly all actives have a fitted effect of over 45% in size. An outline of the steps:
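Cytotoxicity toward MDA-kb2 cells is measured by CellTiter-Fluor live-cell protease fluorescence after 16 hr compound exposure at 37C in the presence of 0.5 nM R1881 stimulator.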

Assay [13] addresses Estrogen receptor (Homo sapiens) (UniProt P03372). As to the kind of experiment: qHTS assay to identify small molecule antagonists of the estrogen receptor alpha (ER-alpha) signaling pathway using the BG1 cell line in the presence of 0.1 nM 17-beta-estradiol (AID 1259244). Note: nearly all actives have a fitted effect of over 50% in size. Put shortly: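 After 5 days in hormone-depleted medium (charcoal-stripped serum, no phenol red), VM7Luc4E2 cells were seeded, incubated 24 h, then co-treated with compound and 0.1 nM (final) estradiol for 22 h before luminescence detection.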

The nature of assay [14]: qHTS assay to identify small molecule HDAC inhibitors - cell viability counter screen (AID 1259365). An outline of the steps:
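Wild-type HCT-116 cells, 1,500/well, cultured overnight, then compound-treated 2 h at 37 C. Viability measured as ATP luminescence with CellTiter-Glo after 30 min at room temperature.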

Assay [15] can be described thus: qHTS assay to identify small molecule agonists of the sonic hedgehog signaling (Shh) pathway - cell viability counter screen (AID 1259366). Note: nearly all actives have a fitted effect of over 50% in size. An outline of the steps:
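NIH/3T3-derived Gli1-Luc reporter cells, 2,000 per well, received compound after 4 h and were treated about 23 h at 37C. Viability measured in the same wells by CellTiter-Fluor fluorescence after 1 h.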

The nature of assay [16]: qHTS assay to identify small molecule antagonists of the sonic hedgehog signaling (Shh) pathway - cell viability counter screen (AID 1259367). Note: nearly all actives have a fitted effect of over 55% in size. An outline of the steps: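 Using CellTiter-Fluor, viability of Gli1-Luc reporter 3T3 cells is read by fluorescence in the wells used for the Shh luciferase assay. Treatment lasts 23 hr with conditioned medium, then reagent 1 hr at 37C.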

Assay [17] in a line: A CellTox Green Cytotoxicity Assay to monitor cytotoxicity in HepG2 cells - 32 hour (AID 1224883). Note: nearly all actives have a fitted effect of over 50% in size. An outline of the steps:
as §3

Assay [18] addresses Androgen receptor (Homo sapiens) (UniProt P10275). Kind of assay: qHTS assay to identify small molecule antagonists of the androgen receptor (AR) signaling pathway using the MDA cell line in the presence of 0.5 nM R1881 (AID 1259243). Put shortly:
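Steps: seed MDA-kb2 cells, incubate 5 hr at 37C; pin-transfer compounds in DMSO; add R1881 to 0.5 nM final; incubate 16 hr; add ONE-Glo, wait 30 min at room temperature; read luminescence.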

Assay [19] is described as follows: qHTS assay to identify small molecule HDAC inhibitors (AID 1259364). Note: top concentration of the series differs between compounds; nearly all actives have a fitted effect of over 45% in size. An outline of the steps: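 Homogeneous cell-based luminescent assay of endogenous class I/II HDAC activity; HCT-116 cells, 2 h compound exposure, 30 min HDAC-Glo development at RT.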
Assay [20] is described as follows: qHTS assay to identify small molecule phospholipidosis (PLD) inducers (AID 1259344; active = well fitted curve in the direction sought with a large enough effect; an effect the other way counts as inactive or inconclusive). An outline of the steps:
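Fluorescent phospholipid staining (LipidTOX Red) measured by automated microscopy in fixed HepG2 cells after 24 h treatment; nuclei counterstained with Hoechst 33342; amiodarone as reference inducer.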

Estrogen receptor (Homo sapiens), sequence (P03372 whole entry, looked up): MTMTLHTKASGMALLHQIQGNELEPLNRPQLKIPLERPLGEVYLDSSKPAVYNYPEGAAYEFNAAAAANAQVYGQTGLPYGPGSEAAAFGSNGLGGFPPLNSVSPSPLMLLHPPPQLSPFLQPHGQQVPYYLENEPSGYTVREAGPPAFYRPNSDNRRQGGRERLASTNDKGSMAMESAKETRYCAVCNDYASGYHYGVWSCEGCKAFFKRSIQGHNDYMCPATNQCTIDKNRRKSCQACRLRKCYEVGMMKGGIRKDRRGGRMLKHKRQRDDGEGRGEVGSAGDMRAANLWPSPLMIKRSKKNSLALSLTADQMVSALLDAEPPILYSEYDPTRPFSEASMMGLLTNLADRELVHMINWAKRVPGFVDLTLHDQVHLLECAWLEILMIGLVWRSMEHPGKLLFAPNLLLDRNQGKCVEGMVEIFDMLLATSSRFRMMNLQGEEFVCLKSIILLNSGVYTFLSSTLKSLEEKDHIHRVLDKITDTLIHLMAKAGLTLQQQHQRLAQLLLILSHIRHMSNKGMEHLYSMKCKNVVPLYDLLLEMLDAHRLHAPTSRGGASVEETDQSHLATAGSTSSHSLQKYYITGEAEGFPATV
Androgen receptor (Homo sapiens), sequence (P10275 whole entry, looked up): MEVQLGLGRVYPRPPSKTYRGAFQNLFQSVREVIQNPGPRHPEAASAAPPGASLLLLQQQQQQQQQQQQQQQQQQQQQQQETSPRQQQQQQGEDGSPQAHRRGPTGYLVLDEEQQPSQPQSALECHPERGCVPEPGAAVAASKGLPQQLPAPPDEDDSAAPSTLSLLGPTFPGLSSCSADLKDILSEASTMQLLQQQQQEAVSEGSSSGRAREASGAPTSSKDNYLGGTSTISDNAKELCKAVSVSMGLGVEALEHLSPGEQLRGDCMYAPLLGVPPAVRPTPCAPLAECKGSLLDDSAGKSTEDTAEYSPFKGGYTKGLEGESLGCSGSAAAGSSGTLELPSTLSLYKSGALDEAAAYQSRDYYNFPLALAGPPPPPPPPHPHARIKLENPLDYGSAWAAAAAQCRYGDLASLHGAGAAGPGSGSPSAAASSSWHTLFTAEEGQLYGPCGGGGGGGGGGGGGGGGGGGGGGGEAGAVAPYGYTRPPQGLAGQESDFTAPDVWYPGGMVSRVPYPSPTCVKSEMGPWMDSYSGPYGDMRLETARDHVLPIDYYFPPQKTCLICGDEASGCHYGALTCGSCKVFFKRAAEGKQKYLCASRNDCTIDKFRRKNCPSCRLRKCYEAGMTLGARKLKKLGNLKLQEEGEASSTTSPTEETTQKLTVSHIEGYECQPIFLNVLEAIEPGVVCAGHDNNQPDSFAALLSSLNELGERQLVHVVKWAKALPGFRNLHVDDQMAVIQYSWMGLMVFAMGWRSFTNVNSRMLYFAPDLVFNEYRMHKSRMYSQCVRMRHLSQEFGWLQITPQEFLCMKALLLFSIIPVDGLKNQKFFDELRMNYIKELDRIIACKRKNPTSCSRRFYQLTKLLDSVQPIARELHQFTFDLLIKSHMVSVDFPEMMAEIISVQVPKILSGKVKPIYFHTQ

Turning to `ClC1=C(Cl)C1(Cl)Cl`, the Potency result in assay [1], in assay [2], in [3], in assay [4], in [5] and in [6] was “inactive” each time. Moreover, the Potency result in assay [7], in assay [8], in [9], in [10], in [11] and in assay [12] was “inactive” in each case. Also, the Potency result in [13], in [14], in assay [15] and in assay [16] was “inactive” each time.

For `CNS(=O)(=O)c1cc(C(=O)N2CCC(CCN3C4CCC3CC(n3c(C)nc5ccccc53)C4)(c3cccc(F)c3)CC2)c(Cl)cc1F` (stereo not drawn), the Potency result in assay [1], in [2], in assay [3], in assay [17], in [4] and in [8] was “inactive” each time. Moreover, the Potency result in [10], in assay [11], in assay [12], in [19], in assay [14] and in assay [16] was “inactive” each time. For the same molecule, the values for the Potency in assay [6] and in [18] were 4.36 µM (active) and 24.3 µM (active), respectively.

As to `Cc1cccc2sc(N)nc12`, the Potency entry in assay [1], in assay [2], in assay [3], in [4], in assay [5] and in assay [6] was “inactive” throughout. Besides, the Potency entry in [7], in [8], in assay [9], in [10], in assay [11] and in assay [12] was “inactive” in each case. Moreover, the Potency entry in assay [13], in assay [19], in assay [14], in assay [15] and in [16] was “inactive” each time.

Regarding `CNc1c2c(nn1C)CCCC2`, the Potency entry in [1], in assay [2], in [3], in assay [4], in assay [5] and in assay [6] was “inactive” throughout. Further, the Potency result in [8], in [9], in assay [10], in assay [11], in [12] and in assay [20] was “inactive” in each case. Also, the Potency result in [14], in assay [15] and in assay [16] was “inactive” in each case.

For `CC(=O)OCCC1CCCCC1`, the Potency result in assay [1], in assay [2], in assay [3], in [4], in [5] and in [6] was “inactive” in each case. In addition, the Potency entry in assay [7], in assay [8], in assay [9], in assay [10], in assay [11] and in assay [12] was “inactive” each time. Further, the Potency result in assay [19], in assay [14], in assay [15] and in assay [16] was “inactive” throughout.

With `COC(=O)C1=C(C)NC(C)=C(C(=O)OC(C)(C)CN(C)CCC(c2ccccc2)c2ccccc2)C1c1cccc([N+](=O)[O-])c1` (stereo not drawn), the Potency result in [1], in assay [2], in assay [3], in [17], in assay [4] and in assay [6] was “inactive” each time. Moreover, the Potency result in assay [7], in assay [8], in [9], in [10], in assay [11] and in assay [12] was “inactive” in each case. The Potency result in [20], in [19], in [14], in assay [15] and in assay [16] was “inactive” each time. For the same molecule, the Potency in [18] was 26.6 µM (active).

As to `O=C(O)c1cccc(C[C@@H]2COc3ccc(OCc4nc5cc(F)ccc5s4)cc3[C@@H]2O)c1`, the Potency entry in assay [1], in assay [2], in [3], in assay [4], in assay [5] and in assay [6] was “inactive” in each case. Also, the Potency result in assay [7], in [8], in assay [9], in assay [10], in assay [11] and in assay [12] was “inactive” throughout. The Potency result in assay [19], in assay [14], in [15] and in assay [16] was “inactive” in each case.

Take `O=C(O)CO`: the Potency entry in assay [1], in [2], in [3], in [4], in assay [5] and in assay [6] was “inactive” in each case. Also, the Potency entry in assay [7], in assay [8], in assay [9], in assay [10], in [11] and in assay [12] was “inactive” in each case. The Potency result in [13], in [14], in assay [15] and in [16] was “inactive” each time.
